Among the data in PubChem BioAssay (NCI) are growth values, retold here.

Compounds without any hit were thinned out: in the full panel of roughly 83,000, 20% have a hit.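 The test compound was applied at a single concentration to cells in 96-well plates for 48 hours, and percent growth was recorded.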 Activity calls are given as the source filed them. How the source made its calls: active means growth percent below 10; inactive means the rest.

The experiment relates to OVCAR-4 ovarian. Briefly: NCI-60 one-dose screen, 48 h (100 = growth as untreated, 0 = no growth, -100 = all killed). The following applies: 10 µM unless noted.
For `CN(C)C(=O)Oc1ccccc1`, the growth was 101% (inactive).
Take `CC[C@H](C)[C@H](NC(=O)C12C3C4C1C1C2C3C41NC(C)=O)C(=O)N(C)[C@H](C[C@@H](OC(C)=O)c1nc(C(=O)N[C@@H](Cc2ccccc2)C[C@H](C)C(=O)OC)cs1)C(C)C` (stereo partly specified): the growth is 38.7% (inactive).
To `COc1ccc(C(=O)c2sc3nc4c(cc3c2N)N2CCC4CC2)cc1OC` belongs 85.7% (inactive).
Turning to `CCC(CC)CC1(C)CC2(C)CCOC2OO1` (stereo unspecified), the growth was 95.4% (inactive).
With `ClCCN(CCCl)c1ccc(/C=N\N=C\c2ccc(N(CCCl)CCCl)cc2)cc1` the figure was 53% (inactive); with `CCOC(=O)C(Cc1ccc(N(CCCl)CCCl)cc1)NC(=O)C(CC(C)C)NC(C)=O` (stereo unspecified), -16.2% (active); with `CCN(CCO)C(Cc1ccccc1)c1ccccc1` (stereo unspecified), 102% (inactive).
For `C=CCc1cc2c(cc1OCC)OCO2`, the growth was 108% (inactive).
Take `N#Cc1c(Br)n(C2OC(CO)C(O)C2O)c2ncnc(N)c12` (stereo unspecified): the growth was 75.3% (inactive).
`NC(=S)c1cn(C2OC(CO)C(O)C2O)c2ncnc(N)c12` (stereo unspecified): the growth is -7.48% (active).
To `O=P(N1CC1)(N1CC1)N1CCc2ccccc21` belongs 115% (inactive); to `Oc1ccc2c3c1OC1[C@@H](O)CC[C@@]4(O)[C@@H](C2)N(CC2CCC2)CC[C@]314` (stereo partly specified), 98.2% (inactive).
To `ClCCN(CCCl)c1ccc(OCc2ccccc2)cc1` belongs 78.7% (inactive); to `N#CC1(C#N)C(c2ccc(N(CCCl)CCCl)cc2)OC23CCCCC2C1(C#N)C(=N)O3` (stereo unspecified), 91.9% (inactive); to `Nc1ccc2c(c1)oc1ccccc12`, 103% (inactive).
To `CNC(=O)Oc1ccc(C(C)(C)C)cc1OC(=O)NC` belongs 96.3% (inactive).
